From PubChem
Only a selection was taken, and hits are over-represented in it overall.
NPSR antag: neuropeptide S receptor (human) antagonism, cAMP. AID 1461. 220,000 compounds, 1% hits. CHO-NPSR cells, cAMP TR-FRET, antagonist mode. Q6W5P4. Potency, µM (highest dose often 38.3 µM), actives largely listed as inhibitors; further: nearly all actives have a fitted effect of over 50% in size
Target sequence (Q6W5P4 whole entry, looked up): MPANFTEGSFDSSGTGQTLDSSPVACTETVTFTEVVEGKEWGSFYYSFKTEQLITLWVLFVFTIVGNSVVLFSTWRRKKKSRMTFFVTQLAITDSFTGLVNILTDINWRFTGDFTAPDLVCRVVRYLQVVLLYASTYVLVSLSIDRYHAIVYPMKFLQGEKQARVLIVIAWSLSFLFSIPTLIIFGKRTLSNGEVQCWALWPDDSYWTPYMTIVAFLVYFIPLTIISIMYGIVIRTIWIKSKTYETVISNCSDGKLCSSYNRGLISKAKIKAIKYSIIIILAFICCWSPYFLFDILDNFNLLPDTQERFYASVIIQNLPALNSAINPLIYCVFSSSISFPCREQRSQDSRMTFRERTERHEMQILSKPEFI
ERK EGF inh: blocks ERK signaling stimulated by EGF; HEK293-V1b, EGF-stimulated phospho-ERK AlphaScreen; Potency, µM (doses to about 11.5 µM), hits mostly inhibitors; 130,000 compounds, 0.41% hits; further: nearly all actives have a fitted effect of over 55% in size
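Phospho-ERK1/2 measured by AlphaScreen (SureFire) after 5 min 25 nM EGF stimulation of V1b-expressing HEK293 cells preincubated 30 min at 37C with titrated compounds; data scaled to DMSO and EGF controls, Hill-fitted AC50.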
Numbers stand for hits; . = inactive; ? = inconclusive; / = no result shown. The call rests on the fitted dose curve; in most records, active means well fitted curve in the direction sought with a large enough effect; inconclusive means small, poorly fitted or top-dose-only effect, or another doubt; inactive means no such curve, though single readings can be large; an effect the other way counts as inactive or inconclusive.

SMILES	NPSR antag	ERK EGF inh
C=CCOC(=O)N[C@H](/C(C(=O)OC)=C(\C)NCc1ccccc1)c1cccc(F)c1	/	.
O=C1c2cccc3c([N+](=O)[O-])ccc(c23)C(=O)N1c1ccc(Cl)cn1	5.01µM	/
Nc1ccc(N=Nc2ccccc2)c(N)n1	.	.
O=c1c2sccc2nc(SCc2cc(=O)n3ccccc3n2)n1Cc1ccccn1	.	.
CC1=NNC(=O)/C1=C\c1cn(-c2ccccc2)nc1-c1cccs1	10µM	?
O=C1c2ccc([N+](=O)[O-])cc2C(=O)N1c1ccc(Cl)cn1	.	.
Cc1c(C(=O)NN2CCCCC2)nn(-c2ccc(Cl)cc2Cl)c1-c1ccc(I)cc1	10µM	.
COc1ccc2c(c1O)C(=O)c1ccccc1C2=O	.	.
COC(=O)[C@H](COC(C)(C)C)NC(=O)O[C@H]1C(=O)c2ccc(OC)cc2O[C@@H]1c1ccc2c(c1)OCO2	/	.
CCCC[C@H](CC)CN1CN(C[C@@H](CC)CCCC)CC(C)(N)C1	/	.
O=C1c2cccc3cccc(c23)C(=O)N1c1nccs1	.	/
CC/C=C\C/C=C\C/C=C\C/C=C\C/C=C\C/C=C\CCC(=O)O[C@H](COCCCCCCCCCCCCCCCC)COP(=O)([O-])OCC[N+](C)(C)C	/	.
C[N+]1(C)CCC[C@H]1C(=O)[O-]	/	.
CCN(CC)c1ccc2c(C)c(Cl)c(=O)oc2c1	.	.
CCOc1ccc2cc(C#N)c(SCC(=O)NC(C)CC)nc2c1 (configuration not stated)	6.31µM	/
CCOC(=O)CSc1nc2cc(OCC)ccc2cc1C#N	.	/
CC(C)(C)c1ccc(/C=C/C(=O)c2ccc(NC3=NCCCS3)cc2)cc1	7.94µM	.
O=C(COc1ccccc1)NNc1c2ccccc2nc2ccccc12	10µM	/
COc1ccc(-c2nc(NC(=O)c3ccc(OCC(=O)Nc4ccc(F)cc4)c(OC)c3)sc2C)cc1	10µM	.
CS(=O)(=O)c1ccc2nc(NC(=O)c3ccc(NS(=O)(=O)c4ccc(F)c(F)c4)cc3)sc2c1	.	.
CC(C)(C)NC(=O)C(c1ccncc1)N(C(=O)Cn1nnc(-c2ccc(F)cc2)n1)c1ccccc1F (configuration not stated)	.	.
CC(C)C[C@@H](CC(=O)N[C@@H](CCC(=O)O)CC(=O)O)NC(=O)[C@@H]1CCCC[C@H]1NC(=O)C[C@H](CCCN)NC(=O)C[C@H](CO)NC(=O)[C@@H]1CNCC[C@H]1N	/	.
O=C(Nc1nc2ccc(SC(F)F)cc2s1)c1ccc(NS(=O)(=O)c2ccc(F)c(F)c2)cc1	12.6µM	.
COC(=O)[C@@]1(Cc2ccc(OC)cc2)[C@H]2c3cc(C(=O)N(C)C)n(CCc4c[nH]c5ccc(O)cc45)c3C[C@H]2CN1C(=O)c1ccccc1	/	.
COc1ccc(/C=C/C(=O)c2ccc(C)s2)cc1	/	.
SMILES	NPSR antag	ERK EGF inh
Nc1nc2c(nc(Sc3ccc(Cl)cc3)n2C2OC(CO)C(O)C2O)c(=O)[nH]1 (configuration not stated)	/	.
COc1ccccc1-c1c(C)nn2c(N3CCN(Cc4ccccc4)CC3)cc(C)nc12	.	/
CCN1CCN(c2ccc(NC(=O)c3ccc([N+](=O)[O-])o3)cc2Cl)CC1	.	.
COc1ccc([C@H]2c3cc(OC)c(OC)cc3C[C@@H](C)[C@@H]2C)cc1OC	/	.
CCOC(=O)c1cnc(-n2nc(C)cc2C)nc1Nc1ccc(O)cc1	?	.
CN1[C@@H]2CC(OC(=O)[C@H](CO)c3ccccc3)C[C@@H]1[C@H]1O[C@H]12 (some centres not stated)	/	.
COc1ccc(N=Cc2c(O)c3ccccc3n2C(C)=O)cc1	.	.
Cc1cc(C)c2nc(-c3ccccn3)cc(C(=O)Nc3ccc(S(=O)(=O)Nc4cc(C)on4)cc3)c2c1	10µM	/
O=C(Nc1ccc(Cl)c(Cl)c1)Nc1ccc(N2CCCC2)c(S(=O)(=O)Nc2ccccc2Cl)c1	.	.
NC1=NC[C@H](Cc2ccc(O)cc2)N1CC1CCCCC1	.	.
O=C(/C=C1\NC2(CCCC2)Cc2ccccc21)C(=O)N/N=C/c1ccc(O)c(O)c1	13µM	.
CC(O)C#C[Si](C)(C)c1ccccc1 (configuration not stated)	/	.
COc1cc([C@@H]2c3cc4c(cc3[C@@H](O)[C@H]3COC(=O)[C@H]23)OCO4)cc(OC)c1O[Si](C)(C)C(C)(C)C	10µM	.
Cc1ccc(-c2csc(N/N=C/c3ccco3)n2)c(C)c1	.	.
COc1cccc(N2CCN(c3ncnc4c3cnn4-c3ccc(C)cc3C)CC2)c1	10µM	/
COC(=O)[C@@]1(C)CCC[C@@]2(C)c3ccc(O)c(C(C)C)c3CCC21 (some centres not stated)	/	22µM
COc1cccc(-n2nnnc2S(C)(=O)=O)c1	10µM	/
COc1cccc([C@@H]2Oc3ccc(OC)cc3C[C@H]2OC(=O)NCc2ccco2)c1	/	.
Cc1ccc2c(c1)c(C)c(C)n2CC(O)CN1CCOCC1 (configuration not stated)	.	.
COc1ccc(-n2ncc3c(N4CCN(Cc5ccccc5)CC4)ncnc32)cc1	.	31.6µM
CCCC(=O)NNc1c2ccccc2nc2ccccc12	.	.
